This passage reports Potency and activation results from PubChem BioAssay (NCATS).

“And” between values parts separate entries of the source, which are not always exact repeats. Equal values may be shown once. Inconclusive results are not listed. Unmarked numbers belong to inactive results. The source made the active and inactive calls. Unless noted, the call rests on the fitted dose curve; in most records, active means well fitted activation curve with a large enough effect; inconclusive means small, poorly fitted or top-dose-only effect; inactive means flat fitted curve, though single readings scatter.

A short description of one experiment: qHTS assay to identify small molecules that stimulate interleukin-8 (IL-8) secretion (AID 651758; active means well fitted activation curve with a large enough effect in the signal ratio; the % refers to the signal ratio; further: 0% is about no effect). As to conditions: HTRF ratio (665/615); series mostly up to 92.2 µM. In a few lines: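 THP-1, 2000 cells/well; cpd 16 h, 37 C; add cryptate + XL665 anti-IL-8 Abs; RT 1-3 h; TR-FRET read.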
(In general: Quantitative high-throughput screening tests each substance at several concentrations.)
Consider `Oc1c(Cl)ccc(Cl)c1Cl`, for which the Potency entry is “inactive”.
Still for that read-out and setting: as for `C=Cc1ccccn1`, the entry is “inactive”.
Same read-out and setting: as for `Nc1ccc([N+](=O)[O-])c(N)c1`, the entry is “inactive”; as for `C=CC(=O)NC(C)C`, “inactive”.
Still for that read-out and setting: as for `CCCCCCCCN`, the entry is “inactive”; as for `Cc1ccccc1C=O`, “inactive”; as for `O=C1OC(=O)c2c(Br)c(Br)c(Br)c(Br)c21`, “inactive”.
`O=Cc1cccc(Br)c1`: the Potency entry is “inactive”.
On the same count and under the same terms, as for `O=Cc1ccc(CO)o1`, the entry is “inactive”.

A further experiment is described as follows: qHTS assay for environmental chemicals that activate the Aryl hydrocarbon Receptor (AhR) signaling pathway (AID 651777). Further: % of control where 0% means no effect; nearly all actives have a fitted effect of over 15% in size. The following applies: 1A2-DRE human hepatoma cells, luciferase, 24 h; activation: hits give high values. In a few lines: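 Measured luciferase activity, read 30 min after One-Glo addition at room temperature, from human hepatoma cells bearing a dioxin response element–CYP1A2 promoter reporter and exposed to compound for 24 hr at 37 C.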
With `O=[N+]([O-])c1ccc(NCCO)c(OCCO)c1`, the activation is 0.85%.
On the same count and under the same terms, as for `Cc1cscn1`, the figure is 1.08%; as for `CCCCCCCN`, -0.576%.
Same read-out and setting: as for `CC(C)(O)CCC(C)(C)O`, the figure is 1.58%; as for `Nc1cccc(S(=O)(=O)O)c1`, -0.739%; as for `O=Cc1c(Cl)cccc1Cl`, 1.15%.
Same read-out and setting: as for `C=Cc1ccccn1`, the figure is 0.147%.
Turning to `Nc1ccc([N+](=O)[O-])c(N)c1`, the activation is 1.41%.
Take `Nc1cccc(N)c1`: the activation was 4.51%.
As to `Cc1ccc([N+](=O)[O-])c(N)c1`, the activation is 0.147%.
The same measure, in the same setting: as for `COc1ccc(N)c(OC)c1`, the figure is 3.03%; as for `C=CCCCC`, 0.475%; as for `C/C(C=O)=C/c1ccccc1`, -1.35%.
Consider `CCCCCCCCN`, for which the activation is 1.65%.
On the same count and under the same terms, as for `C=CCCCCCC`, the figure is 0.992%.
On the same count and under the same terms, as for `Cc1ccccc1C=O`, the figure is -0.786%; as for `CCN(CC)c1cccc(O)c1`, 4.44%; as for `Cc1c(N)cccc1N`, 6.39%.
Consider `CC(=C/C=C/C(C)=C/C=C/C=C(C)/C=C/C=C(C)/C=C/C(=O)O)/C=C/C(=O)O`, for which the activation was 2.66%.
Same read-out and setting: as for `NC(=S)NNC(N)=S`, the figure is 0.955% and 1.28%.
In the case of `CCNc1cc(O)ccc1C`, the activation is 6.45%.
Still for that read-out and setting: as for `Cc1ccc(C#N)cc1`, the figure is 2.83%; as for `c1ccc2n[nH]nc2c1`, 0.556%.
The same measure, in the same setting: as for `Nc1cccc2c(=O)[nH][nH]c(=O)c12`, the figure is 0.365%; as for `Cc1c(N)cccc1[N+](=O)[O-]`, -0.541%; as for `O=C1OC(=O)c2c(Br)c(Br)c(Br)c(Br)c21`, -1.58% and 0.554%.
The same measure, in the same setting: as for `CCCCC/C=C/C=C/C=O`, the figure is 0.997% and -0.836%; as for `O=Cc1cccc(Br)c1`, 0.191%; as for `O=Cc1ccc(CO)o1`, -1.71%.
`C=CCn1c(=O)n(CC=C)c(=O)n(CC=C)c1=O`: the activation was 0.438%.
The same measure, in the same setting: as for `CCCCCCCCCCCCC1CO1` (stereo unspecified), the figure is 0.974%; as for `Cc1ccc(C(=O)O)cc1`, -0.0785%.
